Most compounds without a hit are left out; they make up all but 8.3% or so of the library.
Lassa entry inh = Lassa virus entry inhibition; Potency, µM (titrated, usually from 37.9 µM), for inactives: at the highest dose activity change, negative = inhibition, hits mostly inhibitors; Lassa virus pseudotype entry inhibition, cell reporter; 1.2% of 300,000 active; calls by dose curve; tested in HEK293 cells; also: potency is read from the fitted curve at half-maximal effect; nearly all actives have a fitted effect of over 50% in size
HCMV antiviral = human cytomegalovirus inhibition | HFF cells, HCMV-luciferase reporter, 72 h; hits give low values | activity change, negative = inhibition, % at 57.5 µM | 4.5% of 410,000 active | AID 1259415; in the data active = activity change below about -60%; inconclusive = no clear call, values can overlap the other calls; inactive = above about -39%
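Two-dose cell screen: HFF monolayers treated with compounds and infected with luciferase-expressing HCMV at 1 PFU/cell, 72 h at 37C, then lysed for luciferase measurement.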
FBPA Giardia inh = Giardia lamblia aldolase inhibition | Potency, µM (top dose mostly 59.6 µM), for inactives: at the highest dose activity, negative = inhibition, actives largely listed as inhibitors | AID 2451 | A8B2U2 | purified Giardia FBPA | 0.71% of 290,000 active; also: potency is read from the fitted curve at half-maximal effect; nearly all actives have a fitted effect of over 55% in size
Target sequence (A8B2U2 whole entry, looked up): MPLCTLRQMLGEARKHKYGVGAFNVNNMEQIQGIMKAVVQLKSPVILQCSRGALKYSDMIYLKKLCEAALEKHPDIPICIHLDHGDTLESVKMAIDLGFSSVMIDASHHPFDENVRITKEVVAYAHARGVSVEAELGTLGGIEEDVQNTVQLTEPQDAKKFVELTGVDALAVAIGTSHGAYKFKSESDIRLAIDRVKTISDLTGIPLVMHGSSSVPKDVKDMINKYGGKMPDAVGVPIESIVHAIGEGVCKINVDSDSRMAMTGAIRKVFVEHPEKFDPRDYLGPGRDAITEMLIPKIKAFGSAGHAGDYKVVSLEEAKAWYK
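40 nM FBPA preincubated 10 min at RT with compound (up to 57.5 uM final), then substrate plus GAPDH/TPI/NAD/arsenate coupling and diaphorase/resazurin added. Fluorescence read after 20 min at RT, 525/598 nm.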
FMDV inh = blocks foot and mouth disease virus. FMDV antiviral cell-based qHTS. Potency, µM (highest dose often 57.9 µM), for the others: at the top dose activity change, negative = inhibition, usual class: inhibitors. 1.2% of 410,000 active; calls by dose curve; tested in HEK293T cells; also: read-out not given here; potency is read from the fitted curve at half-maximal effect; nearly all actives have a fitted effect of over 45% in size
HCV inhibitor = blocks hepatitis C virus | Huh7.5.1 HCVcc-Cre infection, luciferase reporter, 44 h | Potency, µM (series often up to 41.8 µM), inactives show at the highest dose activity change, negative = inhibition, hits mostly inhibitors | 3.4% of 340,000 active | AID 651820; also: potency is read from the fitted curve at half-maximal effect
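A cell-based infection assay in which seeded cells (1,000 per well) receive test compound after 4 h, are inoculated with HCVcc-Cre at approximately 0.5 moi, and are incubated 44 h before luminescence detection.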
Marburg entry inh = Marburg virus entry inhibition; Marburg virus pseudotyped entry inhibition, cell reporter; AID 540276; Potency, µM (top dose mostly 37.8 µM), without a hit: at the highest dose activity change, negative = inhibition, actives largely listed as inhibitors; 1.8% of 300,000 active; calls by dose curve; tested in HEK293 cells; also: potency is read from the fitted curve at half-maximal effect
* marks the source's active call; other numbers are inactive results; ? = inconclusive; . = no result given; + = active, no number; [ ] = remark or other dose. Unless noted, calls follow the shape of the dose curve; as a rule, active = well fitted curve in the direction sought with a large enough effect; inconclusive = small, poorly fitted or top-dose-only effect, or another doubt; inactive = no such curve, though single readings can be large; an effect the other way counts as inactive or inconclusive. % is scaled to controls: 0 for no effect and ±100 for the full control effect.

SMILES	Lassa entry inh	HCMV antiviral	FBPA Giardia inh	FMDV inh	HCV inhibitor	Marburg entry inh
CC1CCN(C(=O)c2ncn3c2C(=O)NC[C@H]3C)CC1	.	-11	.	.	.	.
CCN(C(=O)CSc1nc(-c2ccc(C(C)C)cc2)no1)c1ccccc1	?	-17	.	-25%	.	.
COc1ccc(CN2Cc3cnnn3-c3ccccc3C2c2ccccc2)cc1 (stereo unspecified)	.	-17	.	0%	1.3µM*	.
COc1ccc(O[C@H]2C=C[C@@H](c3ccccc3)O[C@H]2COC(=O)CCC(C)=NOC[C@@H](O)COCc2ccco2)cc1	0%[14.3 µM]	.	.	.	.	10%[14.2 µM]
COc1ccc(S(=O)(=O)N(C)CC(=O)N2CCN(C)CC2)cc1Cl	.	-100*	-4%	10%	8%	.
Cc1ccccc1-n1ncc2c(SCC(=O)NCc3cccs3)ncnc21	?	-36	-1%	0%	22µM*	?
NC(=O)COc1ccc(-c2noc(COc3ccc(Cl)cc3)n2)cc1	-13%[46.1 µM]	17	.	0%	.	-1%[46.1 µM]
O=C(NCCc1ccccc1)c1ccc(NC(=O)c2cccnc2)cc1	.	11	3%	24%	-3%	.
NC(=O)c1ccsc1NC(=O)c1ccc(S(=O)(=O)N2CCCc3ccccc32)cc1	?	-71*	-11%	35µM*	11µM*	?
CCOc1ccc(CCNC(=O)c2nn(C)c3c2CS(=O)(=O)c2ccccc2-3)cc1OCC	?	1	.	-1%	6.3µM*	?
COC(=O)c1[nH]c2cc(OC)ccc2c1NC(=O)c1ccc2c(c1)OCO2	-3%	-39	-12%	5%	2.5µM*	-16%
Cc1ccc2c(Sc3ccc(Cl)cc3)c(C(=O)NCCC(C)C)[nH]c2c1	-13%[46.1 µM]	5	.	67%	.	-18%[46.1 µM]
Cc1ccc(S(=O)(=O)CC(=O)Nc2sc3c(c2C(N)=O)CCCC3)cc1	-3%[46.1 µM]	+	.	2%	.	.
CC(Oc1ccc(Cl)cc1Cl)c1nc(-c2ccc(NC(=O)c3ccco3)cc2)no1 (stereo unspecified)	?	-93*	-1%	-20%	?	?
Cc1ccc(C)c(S(=O)(=O)Nc2cc(SCC(=O)O)c(O)c3ccccc23)c1	?	.	2.2µM*	?	?	?
N=c1c(C(=O)NCc2ccccc2)cc2c(=O)n3ccccc3nc2n1CCCN1CCOCC1	-3%	-5	-9%	-3%	?	?
COc1ccc(CN2Cc3cnnn3-c3ccccc3C2C#N)cc1 (stereo unspecified)	.	-110*	.	25µM*	4µM*	.
CCOc1ccc(CCNC(=O)c2nn(C)c3c2CS(=O)(=O)c2ccccc2-3)cc1	.	?	3%	?	?	.
Cc1c(CC(=O)NCCC(=O)O)c(=O)oc2cc3oc4c(c3cc12)CCCC4	.	-40	-1%	3%	10%	.
Cc1cc(C)c(C)c(S(=O)(=O)N2CCNCC2)c1C	-7%	-31	3%	-7%	-18%	?
N#CCCn1c(=O)c(-c2cccs2)nc2cnc(OCc3ccccc3)nc21	.	.	-6%	3%	.	.
CCN(Cc1ccccc1)S(=O)(=O)c1ccc(C(=O)N(CCCN(C)C)c2nc3cc(OC)ccc3s2)cc1	?	-15	.	0%	25µM*	?
CC(C)c1ccc(N(C(=O)c2snc(C(N)=O)c2N)C(C(=O)NCC2CCCO2)c2ccc(N(C)C)cc2)cc1 (stereo unspecified)	?	-86*	3%	18µM*	?	?
CCOC(=O)C1=C(O)c2ccccc2C(=O)/C1=C\c1ccc(C)cc1	?	.	?	28µM*	1%	?
CCOC(=O)C1CCCN(c2ncnc3c2cnn3-c2cccc(C)c2)C1 (stereo unspecified)	-1%	3	-1%	?	-18%	27%
SMILES	Lassa entry inh	HCMV antiviral	FBPA Giardia inh	FMDV inh	HCV inhibitor	Marburg entry inh
CCCOc1nc2ccccc2cc1/C=C/C(=O)O	6%[46.1 µM]	?	-7%	-11%	13%	5%[46.1 µM]
CO[C@H]1COC(=O)[C@@H](C)COC(=O)[C@@H](COCc2ccccc2)NC(=O)C/C=C\[C@H]1C	.	.	0%[12.9 µM]	.	.	.
COC(=O)C/C=C/[C@@H](C)[C@@H](Cc1ccccc1Br)OC	.	.	-8%	.	.	-4%[14.2 µM]
COc1cccc(NC(=O)CCN2CCN(c3ccccc3)CC2)c1	?	-75*	.	-26%	.	6%[46.1 µM]
Cc1ccc(C(=O)Nc2cccc(C(F)(F)F)c2)cc1NC(=O)c1c[nH]c2cc(C(F)(F)F)ccc2c1=O	.	2	.	39%	31%	.
CC(=O)Nc1ccccc1-c1nc2ccccc2n(C(C)C(=O)Nc2cccc(C)c2C)c1=O (stereo unspecified)	1%[46.1 µM]	9	.	-15%	.	-1%[46.1 µM]
COc1ccc(/C=C/c2ccc(=O)n(Cc3ccccc3)n2)cc1	5µM*	-8	-4%	-22%	?	-29%[46.1 µM]
COc1ccc(/C(N)=N/OC(=O)C2CCC(=O)N2S(=O)(=O)c2ccc(C)cc2)cc1OC (stereo unspecified)	-2%	-87*	1%	-30%	-17%	8%
Cc1ccc(N(C(=O)c2snc(C(N)=O)c2N)C(C(=O)NC2CCCC2)c2ccco2)cc1 (stereo unspecified)	?	-71*	0%	-15%	-21%	?
O=C(CCN1C(=O)/C(=C/c2cccs2)SC1=S)N1CCCCC1	?	-40	-1%	25%	-29%	?
CCc1nn(CC(=O)NCCCN2CCOCC2)c(=O)c2cc3cc(F)ccc3n12	16%[46.1 µM]	+	-5%	4%	-32%	7%[46.1 µM]
CC1CCc2nc(NC(=O)CSc3nc4ccccc4o3)sc2C1 (stereo unspecified)	?	-85*	0%	?	11µM*	-26%
CCOC(=O)Cc1csc(NC(=O)/C=C\c2ccccc2Cl)n1	?	14	-7%	-19%	10µM*	?
CC1CCCCN1S(=O)(=O)c1ccc(C(=O)N(CCCN(C)C)c2nc3cc4c(cc3s2)OCO4)cc1 (stereo unspecified)	-5%	-70*	.	-22%	-6%	?
C[C@H](NC(=O)c1nc[nH]c1C(=O)N[C@H](C)c1ccccc1)C(=O)OC(C)(C)C	.	-1	?	0%	13µM*	.
Cc1ccc(N(C(=O)c2csnn2)C(C(=O)NC2CCCCC2)c2ccccn2)c(C)c1 (stereo unspecified)	-9%	-62*	-12%	18%	-6%	-4%[46.1 µM]
O=C1c2ccccc2NC(c2ccccc2)N1Cc1ccccc1 (stereo unspecified)	?	48	.	-23%	-19%	2%
Cc1ccc(S(=O)(=O)N2Cc3cnnn3-c3ccccc3C2C#N)cc1 (stereo unspecified)	.	-8	.	1%	-20%[8.37 µM]	.
CCOC(=O)C[C@@H](C(=O)OCC)[C@@H]1CCCCC1=O	.	.	-8%[12.9 µM]	.	.	.
CN(C(=O)CNC(=O)OCc1ccccc1)c1ccc(Br)cc1C(=O)c1ccccc1Cl	?	?	-1%	?	?	5.8µM*
O=S1(=O)CCSC[C@@H](CNCc2ccco2)N1	?	1	.	.	.	.
Cc1ccc(C(=O)N2CCN(C34CC5CC(CC(C5)C3)C4)CC2)o1	.	-82*	-1%	17%	4%	.

Source: PubChem BioAssay (National Center for Advancing Translational Sciences (NCATS))
